Results from PubChem BioAssay AID651610 (Broad Institute, 2012).
In all, about 360,000 compounds went through this assay and about 3,900 (1.1%) were called active.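 How the source made its calls: active means mean replicate inhibition score of at least 50 and every replicate individually at or above 50; inconclusive means only one of the two criteria met; inactive means mean below 50 and not all replicates reaching 50.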 Many of the other results were omitted from the sample, so actives are more common in it than they were.

experiment: blockers of JRFL envelope-mediated fusion – HeLa-JRFL effector, CEM21 target cells, luciferase, primary screen (AID 651610); conditions: HeLa-JRFL Env/CEM21 cell fusion, stronger effect = higher value; at 16.7 µM unless noted;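 further: 0% = plate neutral controls and 100% = maraviroc near 300 nM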

| Structure (SMILES) | inhibition |
| --- | --- |
| CNc1nc(Nc2ccc(C)c(Cl)c2)nc(N)c1[N+](=O)[O-] | 17.7% [at 12.3 µM] (inactive) |
| CNC[C@H]1Oc2ncc(-c3ccccc3F)cc2C(=O)N([C@H](C)CO)C[C@H]1C | 10.5% (inactive) |
| CCOC(=O)c1c(NC(=O)C(C)Sc2c[nH]c3ccccc23)sc2c1CCC2 (stereo not given) | 67% [at 12.3 µM] (active) |
| C[C@H](CO)N1C[C@H](C)[C@H](CN(C)S(=O)(=O)c2ccc(F)cc2)Oc2ncc(-c3ccc(F)cc3)cc2C1=O | 24.9% (inactive) |
| COc1ccc(C(CNC(=O)COc2ccccc2OC)N2CCCCC2)cc1 (stereo not given) | 1.58% [at 12.3 µM] (inactive) |
| C[C@@H]1CCCCO[C@H](CN(C)Cc2ccc3c(c2)OCO3)[C@@H](C)CN([C@H](C)CO)C(=O)c2cc(N(C)C)ccc2O1 | -11.2% (inactive) |
| C[C@H](O)C#Cc1cnc2c(c1)C(=O)N([C@H](C)CO)C[C@@H](C)[C@H](CN(C)CC1CCCCC1)O2 | -6.75% (inactive) |
| CN(C)c1ccnc(Nc2ccc(F)cc2)c1C#N | 2.55% [at 12.3 µM] (inactive) |
| Cc1ccc(S(=O)(=O)N[C@H]2CC[C@@H](CC(=O)NCc3ccc(Cl)c(Cl)c3)O[C@H]2CO)cc1 | 16.7% (inactive) |
| O=C(NC(c1ccc(Cl)cc1)c1cnccn1)C1CCN(Cc2ccc(Cl)cc2)CC1 (stereo not given) | 16.4% [at 12.3 µM] (inactive) |
| C[C@@H]1CN([C@H](C)CO)S(=O)(=O)c2ccc(Br)cc2O[C@@H]1CN(C)Cc1cncnc1 | -25.8% (inactive) |
| COc1ccc(NS(=O)(=O)c2ccc(NC(C)=O)cc2)cc1OC | 62.4% [at 12.3 µM] (active) |
| CO[C@@H]1CN(C)C(=O)c2cc(NC(C)=O)ccc2OC[C@H](C)N(C(=O)CC2CC2)C[C@@H]1C | -18.3% (inactive) |
| COc1ccccc1NC(=O)N[C@H]1CC[C@@H](CCn2cc(C3(O)CCCC3)nn2)O[C@@H]1CO | -2.19% (inactive) |
| O=S(=O)(NCc1ccccc1)c1ccc(S(=O)(=O)N2CCCC2)cc1 | -8.09% [at 12.3 µM] (inactive) |
| O=C(C[C@@H]1C[C@@H]2c3cc(NC(=O)C4CCC4)ccc3O[C@@H]2[C@@H](CO)O1)NCCN1CCCCC1 | -4.86% (inactive) |
| C[C@H](CO)N1C[C@H](C)[C@H](CN(C)C(=O)Nc2ccc(F)cc2)Oc2c(NC(=O)c3cnccn3)cccc2C1=O | 30.7% (inactive) |
| Cc1ccc(Cc2c(-c3ccc(C)cc3)nc3c4ccccc4ccn23)cc1 | 14.4% [at 12.3 µM] (inactive) |
| COc1ccc(S(=O)(=O)Nc2ccc3c(c2)C(=O)N([C@H](C)CO)C[C@@H](C)[C@H](CN(C)C(=O)Nc2ccc4c(c2)OCO4)O3)cc1 | 12% (inactive) |

| Structure (SMILES) | inhibition |
| --- | --- |
| COCC(=O)N1C[C@H](C)[C@@H](OC)CN(C)C(=O)c2cc(NC(=O)c3ccc(OC)cc3)ccc2OC[C@H]1C | -0.959% (inactive) |
| COc1ccc(NC(=O)Nc2ccc3c(c2)C(=O)N([C@@H](C)CO)C[C@H](C)[C@@H](CN(C)S(=O)(=O)c2ccc(Cl)cc2)O3)cc1 | 7.85% (inactive) |
| Cc1ccc(S(=O)(=O)N(C)C[C@H]2Oc3ccc(NC(=O)CCC(F)(F)F)cc3C(=O)N([C@@H](C)CO)C[C@H]2C)cc1 | 9.23% (inactive) |
| C/C=C/c1ccc2c(c1)O[C@H](CN(C)C(=O)c1ccc3c(c1)OCO3)[C@@H](C)CN([C@H](C)CO)S2(=O)=O | -3.13% (inactive) |
| CO[C@@H]1CC[C@@H]2CCOc3ccc(C#N)cc3C(=O)N(C)[C@H](C)C(=O)N(C)C[C@@H]1O2 | 14.7% (inactive) |
| CCCNC(=O)N1[C@@H](C#N)[C@H](c2ccc(-c3ccc(C(=O)N(C)C)cc3)cc2)[C@@H]1CO | 26% (inactive) |
| C[C@@H]1CCCCO[C@H](CN(C)Cc2ccc(Cl)c(Cl)c2)[C@H](C)CN([C@@H](C)CO)C(=O)c2cc(NC(=O)CCC(F)(F)F)ccc2O1 | -44.8% (inactive) |
| CNC(=O)C[C@@H]1CC[C@H]2[C@H](COc3ccc(NC(=O)c4cccc(OC)c4)cc3C(=O)N2C)O1 | -18.7% (inactive) |
| COc1cccc(C(=O)Nc2ccc3c(c2)C(=O)N(C)[C@@H]2CC[C@H](CC(=O)NCCCN4CCOCC4)O[C@H]2CO3)c1 | -4.21% (inactive) |
| O=C(COc1ccccc1Cl)N1N=C(c2cccs2)CC1c1ccco1 (stereo not given) | -7.8% [at 12.3 µM] (inactive) |
| C[C@H]1CN([C@@H](C)CO)C(=O)c2cc(NC(=O)Nc3ccc4c(c3)OCO4)ccc2O[C@H]1CN(C)S(=O)(=O)c1ccc(F)cc1 | 68.9% (active) |
| S=C(NCc1ccc(Cl)cc1)NC12CC3CC(CC(C3)C1)C2 | 103% [at 12.3 µM] (active) |
| CCOC(=O)C1=C(CN2CCc3ccccc32)NC(=O)NC1c1ccc(Cl)cc1 (stereo not given) | 58% [at 12.3 µM] (active) |
| Cc1ccc(S(=O)(=O)Nc2cccc3c2O[C@@H](CN(C)C(=O)Nc2ccccc2)[C@H](C)CN([C@@H](C)CO)C3=O)cc1 | 8.55% (inactive) |
| Cc1ccc(CC2(C)C(=O)Nc3ccc(OC(F)(F)F)cc32)cc1 (stereo not given) | 10.5% [at 12.3 µM] (inactive) |
| CN(C)c1ccc2c(c1)[C@@H]1C[C@@H](CC(=O)NCc3ccccn3)O[C@H](CO)[C@@H]1O2 | 6.38% (inactive) |
| CN1C(=O)c2cc(NC(=O)c3cccs3)ccc2OC[C@H]2O[C@@H](CC(=O)NCC3CC3)CC[C@@H]21 | 3.56% (inactive) |
| O=C1/C(=C\c2ccc([N+](=O)[O-])cc2)CS(=O)(=O)C/C1=C/c1ccc([N+](=O)[O-])cc1 | 85.4% [at 12.3 µM] (active) |
| O=C(C[C@H]1CC[C@H]2[C@@H](COC[C@H](O)CN2CCC(F)(F)F)O1)N1CCC(Cc2ccccc2)CC1 | 32.1% (inactive) |
